Experimental data reported in PubChem BioAssay AID1240 (Sanford-Burnham Center for Chemical Genomics, 2008).
Out of some 50,000 compounds screened, about 800 (1.6%) showed an effect of 50% or more. This excerpt belongs to a sample that is enriched for strong results.

molecular target: Bcl-2-like protein 10 (Homo sapiens) (UniProt Q9HD36); assay: Phenotype converters, Bcl-B/TR3 peptide binding displacement, primary biochemical FP (AID 1240); conditions: GST-Bcl-B / FITC-TR3 peptide fluorescence polarization; stronger effect = higher value; compound at 3.75 mg/L;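 also: 0% = Bcl-B with tracer peptide and DMSO and 100% = tracer peptide lacking Bcl-B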
Sequence (Q9HD36 whole entry, looked up): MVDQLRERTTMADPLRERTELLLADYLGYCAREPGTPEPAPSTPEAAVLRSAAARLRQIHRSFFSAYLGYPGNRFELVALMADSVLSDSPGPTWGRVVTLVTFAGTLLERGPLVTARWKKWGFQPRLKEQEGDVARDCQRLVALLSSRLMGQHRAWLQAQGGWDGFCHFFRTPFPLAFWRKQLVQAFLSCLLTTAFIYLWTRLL

Going from CCOc1cc(C2NC(=S)NC(C)=C2C(=O)Nc2ccc(Cl)cc2)ccc1O (stereo not given) to CCOCCOC(=O)c1ccc(NC(=O)COc2ccc(C)cc2C)cc1, the displacement falls from -3.2% to -9%.

Compared with Cc1ccc2c(Cl)c(C(=O)NCC3CCCO3)sc2c1 (stereo not given), Cc1cc(Cl)ccc1OCC(=O)NCC1CCCO1 (stereo not given) is higher in displacement: -20.5% for the first, 1.4% for the second.

Going from O=C(ON=C1c2ccccc2-c2ccccc21)c1ccc(Cl)cc1Cl to Cc1cc(NC(=O)c2ccc(Cl)cc2Cl)ccc1NC(=O)c1ccccc1, the displacement falls from 13.1% to -2.3%.

Compared with Cc1ccc(C=C2C(=O)N(C)C(=O)N(C)C2=O)cc1, CCCCOc1ccc(C=C2C(=O)N(C)C(=O)N(C)C2=O)cc1 is lower in displacement: 79.7% for the first, 8.8% for the second.

First: CN1C(=O)C(=Cc2ccc(N3CCOCC3)cc2)C(=O)N(C)C1=O
Second: CC(C)(C)c1cc(C2=C(N3CCOCC3)C(=O)c3ccccc3C2=O)cc(C(C)(C)C)c1O
The displacement of the first is lower: 8.9% for the first, 11.6% for the second.

Compared with COc1ccccc1C/C(N)=N/OC(=O)COc1ccc2ccccc2c1, COc1ccccc1C/C(N)=N/OC(=O)c1ccc(I)cc1 is higher in displacement: 5.6% for the first, 10.8% for the second.

Compared with CCOc1ccccc1C1Nc2ccccc2NC2=C1C(=O)CC(c1ccc(OC)c(OC)c1)C2 (stereo not given), COc1ccc(NC(=O)c2ccc(OC)c(OC)c2)cc1Cl is higher in displacement: 11.3% for the first, 20.4% for the second.

Going from CCOC(=O)COc1ccc(/C=c2/sc3nc4cc(C)c(C)cc4n3c2=O)cc1OC to COc1cc2nc(-c3ccc([N+](=O)[O-])c(C)c3)oc(=O)c2cc1OC, the displacement falls from -4.4% to -11.4%.

First: O=C(/C=C/c1ccccc1)Nc1nnc(-c2ccncc2)s1
Second: O=C(/C=C/c1ccccc1)Nc1nnc(-c2ccccc2)s1
The displacement of the first is lower: -6% for the first, 7.6% for the second.

Going from COc1cccc(-c2nnc(NC(=O)/C=C/c3ccccc3)s2)c1 to COc1ccc(/C=C2/C(=O)ON=C2c2ccccc2)cc1, the displacement falls from 51.4% to 13.6%.

First: Cc1ccccc1NC(=O)c1ccc2ccccc2n1
Second: O=C(Nc1ccccc1Cl)c1ccc2ccccc2n1
The displacement of the first is lower: -3.8% for the first, 1% for the second.

First: O=C(Nc1ccccc1[N+](=O)[O-])c1ccc2ccccc2n1
Second: Cc1ccc(/C=C/C(=O)Nc2cccc3ccccc23)o1
The displacement of the first is higher: 89.3% for the first, -7.3% for the second.

First: CC(=O)Nc1ccc2oc(-c3ccc4nc(NC(C)=O)sc4c3)nc2c1
Second: COc1cc2nc(-c3ccc([N+](=O)[O-])cc3)oc(=O)c2cc1OC
The displacement of the first is lower: -4.1% for the first, 78% for the second.

First: Cc1ccc(S(=O)(=O)N2CCCCCC2)cc1
Second: Cc1ccc(S(=O)(=O)/N=C(\c2ccccc2)N(C)C)cc1
The displacement of the first is lower: -12.9% for the first, 13.2% for the second.

Compared with C=CCN1C(=O)/C(=C\c2ccc(C(=O)OC)cc2)SC1=S, C=CCN1C(=O)/C(=C/c2cc(C)n(-c3ccc(C(=O)OC)cc3)c2C)SC1=S is higher in displacement: 7.8% for the first, 109% for the second.

Compared with C=CCN1C(=O)/C(=C\c2cc(C)n(-c3ccc([N+](=O)[O-])cc3)c2C)SC1=S, Cc1cc(/C=C2\SC(=S)NC2=O)c(C)n1-c1cccc([N+](=O)[O-])c1 is lower in displacement: 14.9% for the first, 7.1% for the second.

First: COC(=O)c1ccc(-n2c(C)cc(/C=C3\SC(NC(C)=O)=NC3=O)c2C)cc1
Second: CC(=O)NC1=NC(=O)/C(=C/c2cc(C)n(-c3ccc(C(=O)O)cc3)c2C)S1
The displacement of the first is higher: 114% for the first, -89.7% for the second.

Going from COC(=O)c1cccc(-n2c(C)cc(/C=C3\SC(NC(C)=O)=NC3=O)c2C)c1 to COc1cc(/C=C2/SC(=S)N(c3c(C)n(C)n(-c4ccccc4)c3=O)C2=O)c([N+](=O)[O-])cc1OC, the displacement rises from 1.1% to 61.3%.

Going from COc1ccccc1-n1c(SCC(=O)c2ccccc2)nc2ccccc2c1=O to CCOc1ccccc1N1CCN(C(=O)C(Sc2ccccc2)c2ccccc2)CC1 (stereo not given), the displacement rises from -4.7% to -4.4%.

Compared with COc1ccc(-c2cc(C(=O)OC(C)C)c3cc(Br)ccc3n2)cc1, COc1ccc(-n2nc3cc(C)c(NC(=O)c4cc(Cl)ccc4OC)cc3n2)cc1 is lower in displacement: -3.9% for the first, -5.3% for the second.

Compared with O=C(Nc1ccccc1)C1C2/C=C\CCCCC21 (stereo not given), NC(=O)c1ccc(NC(=O)COc2ccccc2Cl)cc1 is higher in displacement: -10.2% for the first, -2% for the second.

Compared with O=C(N/N=C/c1ccco1)c1ccc(C(=O)N/N=C/c2ccco2)cc1, O=C(NCc1ccc2c(c1)OCO2)c1ccc(F)cc1 is lower in displacement: 27.6% for the first, 11.2% for the second.

First: Cc1cccc(NC(=O)c2ccccc2NC(=O)c2cccs2)c1C
Second: N/C(Cc1cccc2ccccc12)=N\OC(=O)c1cccs1
The displacement of the first is lower: 9.5% for the first, 98.4% for the second.

Compared with CC1CCCCN1C(=O)c1cc2nc(-c3cccs3)cc(C(F)(F)F)n2n1 (stereo not given), O=C(O)c1cnn2c(C(F)(F)F)cc(-c3cccs3)nc12 is lower in displacement: 18.3% for the first, 5.9% for the second.

First: Nc1c(C(=O)C2CC2)sc2nc(-c3cccs3)cc(C(F)(F)F)c12
Second: CC(C)(C)C1(O)CC(C(F)(F)F)=NN1C(=O)COc1ccccc1 (stereo not given)
The displacement of the first is higher: 52.1% for the first, -7.4% for the second.

Going from N#C/C(=C(/O)C(c1ccccc1)c1ccccc1)c1nc2ccccc2s1 to Cc1cc(C)nc(SCC(=O)N(c2ccccc2)c2ccccc2)n1, the displacement falls from -3.6% to -6.6%.

Compared with COc1cc2nc(-c3ccc(Oc4ccc([N+](=O)[O-])cc4)cc3)oc(=O)c2cc1OC, COc1cc(/C=N/N2C(=O)c3ccccc3C2=O)c([N+](=O)[O-])cc1OC is lower in displacement: 10.6% for the first, -1.8% for the second.

Going from CCc1c(C)nc2ccc(C)cc2c1SCC(=O)O to CCOC(=O)C1=C(O)/C(=C\c2ccccc2[N+](=O)[O-])N=C1C, the displacement rises from 9.8% to 15.7%.

First: CSc1nc(N)c(C#N)c(-c2ccccc2)c1C#N
Second: O=C1ON=C(c2ccccc2)/C1=C/c1ccc(Br)s1
The displacement of the first is lower: -11% for the first, 70.8% for the second.

First: O=C1NC(=S)NC(=O)C1=Cc1cn(CCOc2ccc(Br)cc2)c2ccccc12
Second: O=C1NC(=O)C(=Cc2cn(CCOc3ccc(Br)cc3)c3ccccc23)C(=O)N1
The displacement of the first is lower: 9.1% for the first, 73.8% for the second.

Compared with C=CCc1ccccc1OCCn1cc(C=C2C(=O)NC(=O)NC2=O)c2ccccc21, C=CCc1ccccc1OCCn1cc(C=C2C(=O)NC(=S)NC2=O)c2ccccc21 is higher in displacement: -6.7% for the first, 53.6% for the second.

First: Cc1cccc(OCCn2cc(C=C3C(=O)NC(=S)NC3=O)c3ccccc32)c1
Second: COc1cccc(OCCn2cc(C=C3C(=O)NC(=O)NC3=O)c3ccccc32)c1
The displacement of the first is lower: 11.2% for the first, 15.2% for the second.

Compared with C=CCc1ccccc1OCCn1cc(/C=C2/SC(=S)NC2=O)c2ccccc21, CN1C(=O)/C(=C\c2cn(CCOc3ccc(Br)cc3)c3ccccc23)SC1=S is lower in displacement: 5.8% for the first, 3.5% for the second.

First: Cc1ccc(OCCn2cc(C=C3C(=O)NC(=O)NC3=O)c3ccccc32)cc1C
Second: COc1ccccc1/C=C1\SC(=S)N(c2c(C)n(C)n(-c3ccccc3)c2=O)C1=O
The displacement of the first is higher: 79.3% for the first, 1.2% for the second.

Going from c1ccc(C2=C(c3ccccc3)N3CCN=C3S2)cc1 to O=C1ON=C(c2ccccc2)/C1=C/c1cccnc1, the displacement falls from 6.4% to -9.2%.

Compared with O=S1(=O)CCC(NC(=S)N/N=C/c2cccc3ccccc23)C1 (stereo not given), N/C(Cc1cccc2ccccc12)=N\OC(=O)c1ccc(F)cc1 is higher in displacement: 5.1% for the first, 31.7% for the second.

First: Cc1ccc(NC(=O)COC(=O)c2ccn(C)n2)cc1
Second: Cc1ccc(OCC(=O)Nc2cc(Cl)cc(Cl)c2)cc1
The displacement of the first is higher: 13.5% for the first, 12.4% for the second.

First: CCOC(=O)C1=C(O)/C(=C/c2cccnc2)SC1=Nc1ccc([N+](=O)[O-])cc1
Second: CCOC(=O)C1=C(O)/C(=C/c2cccnc2)SC1=Nc1ccc(C)cc1
The displacement of the first is higher: 55.2% for the first, 14.8% for the second.

First: CCOC(=O)C1=C(O)/C(=C/c2cccc([N+](=O)[O-])c2)N=C1C
Second: CCOC(=O)C1=C(O)/C(=C\c2ccc([N+](=O)[O-])cc2)N=C1C
The displacement of the first is higher: 129% for the first, 1.5% for the second.

Going from CCOC(=O)C1=C(O)/C(=C/c2cccc(O)c2)SC1=Nc1ccc([N+](=O)[O-])cc1 to CCOC(=O)C1=C(O)/C(=C/c2cccc(Br)c2)SC1=Nc1ccc([N+](=O)[O-])cc1, the displacement rises from -1.1% to 63.1%.

Going from CCOC(=O)C1=C(O)/C(=C/c2ccccc2)SC1=Nc1ccc([N+](=O)[O-])cc1 to CCOC(=O)C1=C(O)/C(=C/c2ccc(Br)cc2)SC1=Nc1ccc([N+](=O)[O-])cc1, the displacement rises from -0.9% to 15%.

First: CCOC(=O)c1c(NC(=O)/C=C/c2cccs2)sc(C)c1C
Second: Cc1ccc(/C=C/C(=O)Nc2cccc3cccnc23)o1
The displacement of the first is lower: 2.9% for the first, 91.4% for the second.

First: CC(=O)Oc1ccc2c(C)cc(=O)oc2c1C
Second: Cc1cc(Cl)ccc1OCC(N)=O
The displacement of the first is lower: -10.7% for the first, -0.8% for the second.

Compared with CC1CN(C(=O)c2cccs2)CC(C)O1 (stereo not given), COc1ccc(C/C(N)=N/OC(=O)c2cccs2)cc1 is higher in displacement: 3.3% for the first, 8.1% for the second.

Compared with CC(=O)Nc1ccc(NC2=C(Cl)C(=O)c3ccccc3C2=O)cc1, Cc1c(C(=O)Nc2ccc(Cl)cn2)oc2ccccc12 is higher in displacement: 7.1% for the first, 15.4% for the second.

Going from N/C(=N/S(=O)(=O)c1ccc(Br)cc1)c1ccccc1 to CN(C)/C(=N\S(=O)(=O)c1ccc(Br)cc1)c1ccccc1, the displacement rises from 8.5% to 96.8%.

Going from COc1cc(C=Nc2c(C)n(C)n(-c3ccccc3)c2=O)c([N+](=O)[O-])cc1OC to CCOc1ccc(Br)cc1C=Nc1c(C)n(C)n(-c2ccccc2)c1=O, the displacement falls from 130% to -1.8%.

First: Cc1c(N2C(=O)/C(=C/c3cccs3)SC2=S)c(=O)n(-c2ccccc2)n1C
Second: Cc1cccc(N2C(=O)/C(=C/c3ccco3)SC2=S)c1C
The displacement of the first is higher: 8.6% for the first, 1.9% for the second.

First: Cc1ccc(C23CC4CC(CC(C(=O)Nc5ccc(F)cc5F)(C4)C2)C3)cc1
Second: Cc1ccc(CN2CCN(/N=C/c3ccc(C(=O)O)cc3)CC2)cc1
The displacement of the first is lower: -3.1% for the first, 16.4% for the second.

Compared with CC(C)CN1C(=O)c2ccc(C(=O)Nc3ccc(Br)cc3C(=O)O)cc2C1=O, Cc1ccc(C)n1Cc1ccc(C(=O)O)cc1 is higher in displacement: -12.5% for the first, 66.4% for the second.

First: Cc1ccc(/C=C/C(=O)Nc2cccc3ncccc23)o1
Second: CC(=O)c1cccc(NC(=O)/C(=C\c2cccnc2)NC(=O)c2ccccc2)c1
The displacement of the first is higher: 27.1% for the first, -5.3% for the second.

Compared with Cc1cccc(C(C)C)c1NC(=O)COc1ccc(Cl)cc1Cl, COc1ccc(C2C(C(C)=O)=C(Nc3ccccc3)CC(C)(O)C2C(C)=O)cc1 (stereo not given) is lower in displacement: 13.3% for the first, 1.4% for the second.

Compared with O=C(O)c1ccc(CN2CCOCC2)cc1, COc1ccc(C(=O)CSc2nc3c(c(-c4ccc(C)o4)c2C#N)CCCC3)cc1 is lower in displacement: 13.7% for the first, 7.6% for the second.

First: CCCCc1ccc(/C=C2/C(=O)ON=C2c2ccccc2)s1
Second: CCCCN(CC)c1cnn(-c2ccccc2)c(=O)c1N
The displacement of the first is higher: 40.8% for the first, 10.6% for the second.

First: CC(=O)C1=C(Nc2ccc(Br)cc2)CC(C)(O)C(C(C)=O)C1c1ccc(C)cc1 (stereo not given)
Second: COc1ccc(C2C(C(C)=O)=C(Nc3ccc(Br)cc3)CC(C)(O)C2C(C)=O)cc1 (stereo not given)
The displacement of the first is lower: -4.9% for the first, 90.9% for the second.
